From PubChem
GC-A act: GC-A stimulated cGMP production enhancers – HEK293 GC-A cells, cGMP TR-FRET, EC30 ANP, primary screen. 0% at EC30 ANP, 100% saturating ANP. activation, % at 10 µM. hit rate 0.14% among 370,000. AID 1671463, 2021; in the data active = activation above about 40%
Target sequence (P16066 whole entry, looked up): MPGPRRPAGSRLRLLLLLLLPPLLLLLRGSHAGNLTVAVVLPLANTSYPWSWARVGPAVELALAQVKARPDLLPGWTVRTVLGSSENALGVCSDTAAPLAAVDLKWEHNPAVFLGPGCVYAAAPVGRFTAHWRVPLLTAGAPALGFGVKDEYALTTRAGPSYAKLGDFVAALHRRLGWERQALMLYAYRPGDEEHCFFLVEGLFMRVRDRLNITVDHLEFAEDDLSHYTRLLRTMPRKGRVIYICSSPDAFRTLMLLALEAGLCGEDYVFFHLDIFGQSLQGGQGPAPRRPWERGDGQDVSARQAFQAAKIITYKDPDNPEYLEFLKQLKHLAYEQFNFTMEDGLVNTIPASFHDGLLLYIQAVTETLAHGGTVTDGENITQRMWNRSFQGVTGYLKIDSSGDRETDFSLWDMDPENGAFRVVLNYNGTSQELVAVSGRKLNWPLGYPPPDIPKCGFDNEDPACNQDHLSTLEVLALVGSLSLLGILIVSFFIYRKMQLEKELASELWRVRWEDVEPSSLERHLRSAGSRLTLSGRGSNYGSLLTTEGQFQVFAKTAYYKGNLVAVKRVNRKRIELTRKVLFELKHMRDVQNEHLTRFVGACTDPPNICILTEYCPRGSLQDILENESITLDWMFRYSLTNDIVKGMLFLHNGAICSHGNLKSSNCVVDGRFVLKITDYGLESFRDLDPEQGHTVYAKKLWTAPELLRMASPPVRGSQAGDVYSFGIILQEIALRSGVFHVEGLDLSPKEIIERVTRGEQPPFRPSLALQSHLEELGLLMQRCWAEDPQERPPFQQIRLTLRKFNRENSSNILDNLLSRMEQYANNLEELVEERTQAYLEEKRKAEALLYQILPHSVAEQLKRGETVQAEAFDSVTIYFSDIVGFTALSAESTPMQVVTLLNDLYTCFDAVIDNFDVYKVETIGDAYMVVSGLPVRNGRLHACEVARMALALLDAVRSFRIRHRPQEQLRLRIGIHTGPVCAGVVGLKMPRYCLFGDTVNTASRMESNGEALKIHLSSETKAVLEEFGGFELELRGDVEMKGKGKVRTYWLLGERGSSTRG
HDAC3 inh: HDAC3 deacetylase inhibitors, primary screen, biochemical, fluorescence, cell-free homogeneous. Histone deacetylase 3 (Homo sapiens), O15379. recombinant HDAC3, fluorogenic peptide/trypsin coupled. inhibition, % at 8.3 µM. hit rate 0.15% among 320,000; in the data active = inhibition above about 26%, passing the limit was not always enough; inconclusive = no clear call, values can overlap the other calls
GC-B act: human GC-B receptor activators, primary screen, HEK293 GC-B cells, cGMP TR-FRET, EC30 CNP; 0% at EC30 CNP, 100% saturating CNP; hit rate 0.11% among 370,000; AID 1920062, 2024; activation, % at 10 µM; Atrial natriuretic peptide receptor 2 (Homo sapiens), P20594;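 active = activation at 10 µM reaching about 35% in either raw or pattern-adjusted values, limit read from the data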
ALR H2O2 inh: inhibitors of human ALR sulfhydryl oxidase, primary screen, biochemical, H2O2 detection, HRP-luminol luminescence, single point; FAD-linked sulfhydryl oxidase ALR (Homo sapiens), P55789; purified ALR, DTT oxidation; inhibition, % (no concentration beside the values); hit rate 3.8% among 290,000;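 active = mean replicate inhibition above about 79%, with every replicate also reaching it, limit read from the data; inconclusive = only one of the two criteria met; inactive = mean below limit and not every replicate reaching it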
Large screens that a line does not name were inactive. This excerpt belongs to a sample that is enriched for hits.

CCn1cc(C(=O)NC(=S)Nc2ccccc2[N+](=O)[O-])cn1	ALR H2O2 inh 98.8
FC(F)(F)c1cccc(N2CCC(N=CN3CCCCCC3)=N2)c1	none
COc1ccc(NC(=O)CSc2nc3ncccc3[nH]2)cc1OC	ALR H2O2 inh 96
Cc1cc(N2CCN(C(=O)Oc3ccc([N+](=O)[O-])cc3)CC2)c2ccccc2n1	none (no result: HDAC3 inh, ALR H2O2 inh)
O=C(Cc1coc2cc(O)ccc12)NNC(=O)c1ccc(Br)s1	ALR H2O2 inh 99.3
Cc1cc(C)cc(NC(=O)C2CCCN2/C=C/C(=O)C(F)(F)F)c1 (centres undefined)	none
CC(=O)c1ccc(NC(=O)C2CCN(S(=O)(=O)c3cccc4nonc34)CC2)cc1	none
O=[N+]([O-])c1ccc(/C=N/NC(=S)Nc2ccc(Cl)cc2Cl)s1	none
CCOCCn1c(CN2CCN(c3ccc(F)cc3)CC2)nc2c1c(=O)n(C)c(=O)n2C	ALR H2O2 inh 99
CC1(c2ccc3ccccc3c2)CCC(=O)O1 (centres undefined)	none (no result: HDAC3 inh, ALR H2O2 inh)
COc1ccc(/C=N/NC(=O)c2ccn[nH]2)cc1COc1ccc(Cl)cc1	none
CN(C)c1ccc(C2(O)C(=O)c3ccccc3C2=O)cc1	none
CC1CCCCN1c1ccc(N)cc1C(N)=O (centres undefined)	ALR H2O2 inh 93.8
COc1ccc(C(=O)Nc2ccccc2N2CCOCC2)cc1S(=O)(=O)N1CCCC1	none
Nc1c(NC2CCCCC2)c2ccccc2oc1=O	ALR H2O2 inh 99.3
COc1cccc(C(=O)NNc2c3ccccc3nc3ccccc23)c1	none
CCN1CCN(CCNC(=O)CSCc2nc(-c3ccc(OC)c(OC)c3)oc2C)CC1	ALR H2O2 inh 99.4
CNc1nc(C)c([N+](=O)[O-])c(Nc2ccc(OC)cc2)n1	none
CC1(C)Cc2c(c(=S)nc(-c3ccccc3)n2CCN2CCOCC2)CO1	ALR H2O2 inh 97
CC(C)Oc1ccc(S(=O)(=O)N2CCOCC2)cc1NC(=O)c1ccc(Cl)c(S(=O)(=O)N2CCOCC2)c1	none (no result: HDAC3 inh, ALR H2O2 inh)
Cc1ccc2nc(-c3ccccn3)c(Nc3ccccc3C)n2c1	ALR H2O2 inh 98 (no result: HDAC3 inh)
CSc1ccccc1OCc1cc(C(=O)N[C@H]2CCCCNC2=O)no1	GC-A act 62
O=C(Nc1c(C(=O)N2CCN(c3ccccn3)CC2)oc2ccccc12)c1cccc([N+](=O)[O-])c1	none
CN(Cc1ccccc1)c1nc2nonc2nc1N1CCCC(CN2CCCC2=O)C1 (centres undefined)	HDAC3 inh inconclusive
COc1ccc(S(=O)(=O)n2nc(OC(=O)c3ccccc3Br)cc2N)cc1	none
CC12CC3CC(C)(C1)CC(C(=O)Nc1nncs1)(C3)C2	none
CC(C)(O)C#Cc1ccc(C(=O)NC2CCCCC2)s1	ALR H2O2 inh 97
C=CCNC(=O)c1onc(CSc2cc(C)ccc2C)c1C(=O)O	ALR H2O2 inh 85.7
COc1cc(CNc2nccn3ccnc23)cc(OC)c1	none (no result: HDAC3 inh, ALR H2O2 inh)
COc1ccc(S(=O)(=O)Nc2cccc(C(C)=O)c2)cc1Br	none
Cc1ccc(Cl)cc1NC(=O)CSc1sc2c(O)cc(=O)[nH]c2c1C#N	ALR H2O2 inh 92.5
C/C(=N/OC(=O)c1ccc(C)cc1)c1cccs1	none
Cc1nc(C)c(-c2ccc(SCC(=O)Nc3ccc(C)c(Cl)c3)nn2)s1	none
O=C(Nc1nc2c(s1)COc1ccccc1-2)c1cccs1	ALR H2O2 inh 95.6 (no result: HDAC3 inh)
CCc1cc(CNC(=O)CCc2nnc(Cc3cccc(C)c3)o2)on1	none
Nc1ccc2nc(-c3cc(Cl)c(N)c(Cl)c3)[nH]c2c1	none (no result: ALR H2O2 inh)
CCc1nnc(NC(=O)CSc2nnc(CNc3ccc(Cl)cc3)o2)s1	ALR H2O2 inh 99.3 (no result: GC-A act, GC-B act)
COc1cc(C=Nn2c(-c3ccccc3F)n[nH]c2=S)ccc1OCc1ccccc1	none (no result: HDAC3 inh, ALR H2O2 inh)
O=C(CSC1=NCCN1)Nc1cccc([N+](=O)[O-])c1	ALR H2O2 inh 98.7
COc1cccc(-n2c(SCC(N)=O)nc3c([nH]c4ccccc43)c2=O)c1	none
O=C(COC(=O)C1CCCCC1)Nc1ccc(N2CCCCC2)cc1	ALR H2O2 inh 88
CCN(CC)CCNc1nc(-c2ccco2)c2c(c1C#N)CC(C)(C)OC2	none
CC(C)C1Cc2c(sc3c2c(=O)n(-c2ccccc2)c2n[nH]c(=S)n32)CO1 (centres undefined)	ALR H2O2 inh 93.7
COC(=O)[C@H]1C[C@@]2(n3ccc4ccccc43)c3ccccc3N(S(=O)(=O)c3ccccc3)[C@H]2N1	none (no result: HDAC3 inh, ALR H2O2 inh)
C#CCOCCOCCOCCNc1nc(N2CCN(C(=O)CCCCCCCCCCNC(=O)[C@H](CCCCN)n3cc(CCO)nn3)CC2)nc(N2CCN(C(=O)CCCCCCCCCCNC(=O)[C@H](CCCN=C(N)N)n3cc(C[C@@H](C)CC)nn3)CC2)n1	HDAC3 inh 28.9 (no result: GC-A act, GC-B act)
COc1ccc(NC(=O)CC23CC4CC(C2)CC(n2nnc(C)n2)(C4)C3)cc1	none
COc1ccc(NC(=O)CSCC(=O)Nc2cc(Cl)ccc2N2CCCC2)cc1	ALR H2O2 inh 99
Cc1cc(C)n2c(NC3CCCCC3)c(CC(C)C)nc2n1	none (no result: HDAC3 inh, ALR H2O2 inh)
CC(C)N=Cc1c(O)[nH]c2ccccc12	ALR H2O2 inh 98.8
Cc1occc1C(=O)Nc1ccc2c(c1)CCC2	ALR H2O2 inh 96
CC1(C)CC(=O)C=C(NNC(=O)c2ccccc2)C1	none
Cc1ccc(C(CNS(=O)(=O)c2cc(F)ccc2F)N2CCN(C)CC2)cc1 (centres undefined)	none (no result: HDAC3 inh, ALR H2O2 inh)
CC1=NN(c2ccccc2)C(=O)C1c1ccccc1 (centres undefined)	ALR H2O2 inh 94
Cn1c(SCC(=O)c2ccc(O)c(O)c2)nnc1-c1cccs1	ALR H2O2 inh 99
Cc1ccc(-c2nc(CS(=O)CC(=O)NCc3ccco3)c(C)o2)cc1 (centres undefined)	ALR H2O2 inh 99.2
O=C(CC1Sc2ncnn2C1=O)Nc1ccc(Cl)cc1 (centres undefined)	none
CCC(C(=O)Nc1ccccc1N1CCCC1)c1ccccc1 (centres undefined)	ALR H2O2 inh 98
O=C1CCC2(CCC(c3ccccc3)CC2)N1CC[C@@H](O)c1ccccc1 (some centres undefined)	none (no result: HDAC3 inh, ALR H2O2 inh)
COc1cc(/C=C2/C(=O)NN(c3ccc(C)c(Cl)c3)C2=O)cc([N+](=O)[O-])c1O	ALR H2O2 inh 99
Cc1ccc(CN2C(=O)C(C)Oc3ccc(C)cc32)cc1 (centres undefined)	none (no result: HDAC3 inh, ALR H2O2 inh)
Cn1ccnc1SCC(=O)Nc1ccccc1	ALR H2O2 inh 99
C=CCn1c(=O)c2c3c(sc2n2c(Nc4ccc(OC)cc4)nnc12)CCCC3	GC-A act 47.7, GC-B act 54.2
